Compounds with a hit are over-represented: about 3.5% of the library has one in this group of screens.
FBW7 act – FBW7 E3 ligase activators, primary screen, biochemical, AlphaScreen, human. F-box/WD repeat-containing protein 7 (Homo sapiens), Q969H0. AlphaScreen FBW7–phospho-cyclin E peptide binding, activator screen. normalized activity (activation), % at 26.1 µM. hit rate 0.13% among 650,000. AID 1259310, 2017; in the data active means normalized activity above about 1.9%;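 further: purified mutant Fbw7 with reduced substrate affinity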
GPR151 ag – activators of human GPR151, primary screen, cell-based, PathHunter beta-arrestin, luminescence; G-protein coupled receptor 151 (Homo sapiens), Q8TDV0; PathHunter beta-arrestin GPR151 cells; activation, % at 11.2 µM; hit rate 1% among 650,000; AID 1508602, 2020; in the data active means activation above about 4.9%
Target sequence (Q8TDV0 whole entry, looked up): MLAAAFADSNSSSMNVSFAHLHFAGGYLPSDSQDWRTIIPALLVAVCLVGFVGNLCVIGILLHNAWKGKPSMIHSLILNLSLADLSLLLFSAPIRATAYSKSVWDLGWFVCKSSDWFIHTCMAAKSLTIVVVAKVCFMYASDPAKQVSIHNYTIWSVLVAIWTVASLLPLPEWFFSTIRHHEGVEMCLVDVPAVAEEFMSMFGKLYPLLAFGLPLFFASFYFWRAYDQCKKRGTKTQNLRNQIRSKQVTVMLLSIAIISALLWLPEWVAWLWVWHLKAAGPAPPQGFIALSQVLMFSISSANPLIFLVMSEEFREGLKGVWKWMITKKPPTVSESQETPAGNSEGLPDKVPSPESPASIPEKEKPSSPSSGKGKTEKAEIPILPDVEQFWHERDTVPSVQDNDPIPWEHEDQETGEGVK
MITF inh – MITF inhibitors, primary screen, biochemical, AlphaScreen, human; hit rate 0.91% among 650,000; AID 1259374, 2018; Microphthalmia-associated transcription factor (Homo sapiens), O75030; inhibition, % at 2.6 µM; AlphaScreen MITF homodimerization, bead proximity signal; in the data active means inhibition above about 50%
TEAD-YAP inh – TEAD-YAP interaction inhibition, primary screen, TEAD-YAP interaction inhibitor project, luminescence, HEK-TIYL cells. TEAD-Gal4/YAP UAS-luciferase luminescence. inhibition, % at 9.12 µM. hit rate 1.4% among 640,000. AID 1259422, 2018; in the data active means inhibition above about 32%
Numbers stand for hits.

For O=C(CN1C(=O)C2C3C=CC(C3)C2C1=O)Nc1ccc(Br)cc1 (stereo not drawn) the results were FBW7 act inactive, GPR151 ag inactive, MITF inh inactive and TEAD-YAP inh inactive.
For CC(NC(=O)c1ccc2c(c1)NC(=O)C1CCCN21)c1ccccc1 (stereo not drawn) the results were FBW7 act inactive, GPR151 ag inactive, MITF inh inactive and TEAD-YAP inh inactive.
`O=C(NCc1ccccc1)c1c(Cl)nc(Cl)c(Cl)c1Cl` gave FBW7 act inactive, GPR151 ag inactive, MITF inh inactive and TEAD-YAP inh 47.
Screening COCCNC(=O)c1cc2c(n(-c3ccc(C)cc3)c1=O)CC(C)(C)CC2=O returned FBW7 act inactive, GPR151 ag inactive, MITF inh inactive and TEAD-YAP inh inactive.
Cc1cccc(-n2ncc3c(Nc4c(C)cc(C)cc4C)ncnc32)c1 was read as FBW7 act inactive, GPR151 ag inactive, MITF inh inactive and TEAD-YAP inh 57.
For CC(C)(C)c1nc2scc(-c3ccc(Br)cc3)c2c(=O)o1 the results were FBW7 act inactive, GPR151 ag inactive, MITF inh inactive and TEAD-YAP inh 34.
CCCN(CCC)C(=O)c1c(NC(=O)c2cccnc2)sc2c1CCCCC2 was read as FBW7 act inactive, GPR151 ag inactive, MITF inh inactive and TEAD-YAP inh inactive.
For O=C(NCCc1ccncc1)c1cnc2ccccn12 the results were FBW7 act inactive, GPR151 ag inactive, MITF inh inactive and TEAD-YAP inh inactive.
For COc1ccc(NS(=O)(=O)c2cc(NC(=O)CNC(C)=O)ccc2N2CCCC2)cc1 the results were FBW7 act inactive, GPR151 ag inactive, MITF inh inactive and TEAD-YAP inh 39.0.
Screening OCCCNc1ccc2ncc(-c3cccc(Cl)c3)n2n1 returned FBW7 act inactive, GPR151 ag inactive, MITF inh inactive and TEAD-YAP inh 53.
`CCN(CC)c1ccc2c(c1)OC(N)=C(C#N)C2c1cccs1` (stereo not drawn) gave FBW7 act inactive, GPR151 ag inactive, MITF inh inactive and TEAD-YAP inh 53.
Screening COc1ccc(-c2c(C)nn3c(NCc4ccncc4)cc(C)nc23)cc1 returned FBW7 act 4.0, GPR151 ag inactive, MITF inh inactive and TEAD-YAP inh inactive.
Screening Cc1nc(SC2CC(=O)N(c3ccccc3)C2=O)c(C#N)c(C)c1C (stereo not drawn) returned FBW7 act inactive, GPR151 ag inactive, MITF inh inactive and TEAD-YAP inh 57.4.
CCN(CC)c1nc(NCc2nc3ccccc3[nH]2)nc(N2CCN(c3ccccn3)CC2)n1 was read as FBW7 act inactive, GPR151 ag inactive, MITF inh inactive and TEAD-YAP inh 33.5.
`Cc1cccc(/C=N\NC(=O)c2ccccc2Cl)c1O` gave FBW7 act inactive, GPR151 ag inactive, MITF inh inactive and TEAD-YAP inh inactive.
CSc1cccc(NS(=O)(=O)c2ccc(Br)cc2)c1 was read as FBW7 act inactive, GPR151 ag inactive, MITF inh inactive and TEAD-YAP inh inactive.
O=c1c2cc3c(cc2nc(SCc2cccc(F)c2)n1Cc1ccco1)OCO3 was read as FBW7 act inactive, GPR151 ag inactive, MITF inh inactive and TEAD-YAP inh inactive.
Screening Cc1ccc(-n2c(SCc3cc(=O)n4ccccc4n3)nc3[nH]ncc3c2=O)cc1Cl returned FBW7 act inactive, GPR151 ag inactive, MITF inh inactive and TEAD-YAP inh 33.1.
COc1ccc(CCNc2cc(-c3ccccc3)ncn2)cc1 was read as FBW7 act 1.9, GPR151 ag inactive, MITF inh inactive and TEAD-YAP inh inactive.
For COc1ccc(/C(C#N)=C/c2ccc3c(c2)OCO3)cc1OC the results were FBW7 act inactive, GPR151 ag inactive, MITF inh inactive and TEAD-YAP inh 37.
Screening CCC1CCC(C(=O)NC(C(=O)NCCc2ccc(S(N)(=O)=O)cc2)C(C)C)CC1 (stereo not drawn) returned FBW7 act inactive, GPR151 ag inactive, MITF inh inactive and TEAD-YAP inh 40.
`CCc1ccc(NC(=O)CCN2C(=O)c3ccncc3C2=O)cc1` gave FBW7 act inactive, GPR151 ag inactive, MITF inh inactive and TEAD-YAP inh inactive.
`Cc1sc2nc(SCCC(C)C)n(-c3ccccc3)c(=O)c2c1C` gave FBW7 act inactive, GPR151 ag inactive, MITF inh inactive and TEAD-YAP inh inactive.
Screening CC1(C)c2ccccc2N2CCC(=O)NC21/C=C/c1ccc(Br)cc1 (stereo not drawn) returned FBW7 act inactive, GPR151 ag inactive, MITF inh inactive and TEAD-YAP inh inactive.
For Cc1ccc(NC(=O)C2C3C=CC4(CNC(=O)C(c5ccc(C)cc5)N(Cc5ccccc5F)C(=O)C24)O3)cc1 (stereo not drawn) the results were FBW7 act inactive, GPR151 ag inactive, MITF inh inactive and TEAD-YAP inh inactive.
For Cc1ccc(C(=O)NC(C)Cc2cccs2)c(C)c1 (stereo not drawn) the results were FBW7 act inactive, GPR151 ag inactive, MITF inh inactive and TEAD-YAP inh 88.
`O=S(=O)(Nc1cccc(-c2nc3cccnc3s2)c1)c1ccc(F)cc1` gave FBW7 act inactive, GPR151 ag inactive, MITF inh inactive and TEAD-YAP inh inactive.
O=C(N/N=C/c1ccc(O)cc1O)C(=O)N/N=C/c1ccc(O)cc1O was read as FBW7 act inactive, GPR151 ag inactive, MITF inh 99.4 and TEAD-YAP inh inactive.
For Cc1ccc(CNC(=O)CCNS(=O)(=O)c2ccc3[nH]c(=O)ccc3c2)cc1 the results were FBW7 act inactive, GPR151 ag inactive, MITF inh inactive and TEAD-YAP inh inactive.
`COc1cc(/C=N/NC(=O)CCN2CCN(C)CC2)cc(OC)c1O` gave FBW7 act inactive, GPR151 ag inactive, MITF inh 51.4 and TEAD-YAP inh inactive.
Screening CCOc1ccc(NC(=O)c2ncn[nH]2)cc1 returned FBW7 act inactive, GPR151 ag inactive, MITF inh inactive and TEAD-YAP inh 39.
Cc1ccc2nc(N3CCN(C=O)CC3)nc(-c3ccccc3)c2c1 was read as FBW7 act 2.1, GPR151 ag inactive, MITF inh inactive and TEAD-YAP inh inactive.
Screening CC(=O)NC1=NC(=O)/C(=C/c2ccc(-c3ccc(Cl)cc3)o2)S1 returned FBW7 act inactive, GPR151 ag inactive, MITF inh inactive and TEAD-YAP inh inactive.
`CCOc1ccccc1CN1CCC(N2CCOCC2)CC1` gave FBW7 act inactive, GPR151 ag inactive, MITF inh inactive and TEAD-YAP inh inactive.
Screening COc1ccccc1OC(=O)c1sc2ccccc2c1Cl returned FBW7 act inactive, GPR151 ag inactive, MITF inh inactive and TEAD-YAP inh inactive.
`COc1ccc(C2SCCN2S(=O)(=O)c2ccc(NC(C)=O)cc2)cc1` (stereo not drawn) gave FBW7 act inactive, GPR151 ag inactive, MITF inh inactive and TEAD-YAP inh inactive.
COc1ccc(-c2cccc(C(N)=O)c2)cn1 was read as FBW7 act inactive, GPR151 ag inactive, MITF inh inactive and TEAD-YAP inh inactive.
Cc1cccc(C)c1-n1c(=S)sc2c(=O)n(-c3ccccc3)c(SCc3ccccc3F)nc21 was read as FBW7 act inactive, GPR151 ag inactive, MITF inh inactive and TEAD-YAP inh 45.9.
